A number with no mark means an inactive call. Activity calls are given as the source filed them.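 Rule for the calls, unless noted: active = mean inhibition above 46.5%, the solvent-only control mean plus 3 SD; inactive = the rest.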
The molecules below were run on transactivating tegument protein VP16 (Human herpesvirus 1) (assay: VP16 transactivation reporter inhibitors, counter-screen for SRC2 inhibitor project, cell-based, luminescence, single concentration (AID 652007; in the data active = inhibition above about 36%)). Conditions: cell-based VP16 transactivation luciferase reporter, at 8.9 µM, hits give high values.
With CC(=O)Nc1ccc(NC(=O)c2ccc(-c3ccnn3C)c3ccoc23)cc1 the inhibition was -6.57%. With CC(C)CC(NC(=O)c1ccco1)C(=O)Nc1ccc2c(c1)OCCO2 (stereo not given) the inhibition was 10.6%. NNC(=O)COc1ccc(C(F)(F)F)cc1 gave an inhibition of -3.76%. CSc1nnc(NC(=O)c2nc(S(=O)(=O)Cc3ccc(C)cc3)ncc2Cl)s1 was tested, and the inhibition was 36.7% (active). Cn1c(=O)c(=O)n(C)c2cc(S(=O)(=O)Nc3ccc4c(c3)OCCO4)ccc21 gave an inhibition of -4.82%. For O=C(Cc1ccc(-c2ccccc2)cc1)NNC(=S)NCc1ccco1, the inhibition was -22.3%. In the case of COc1ccc(NC(=O)CSCC(=O)Nc2ccccc2C(=O)N2CCCCC2)cc1, the inhibition is reported as -8.77%. O=C1c2ccccc2S(=O)(=O)N1Cc1nc2ccccc2s1 showed an inhibition of 6.44%. For Cc1cc(C2=NNC(=NC3CC3)SC2)c(C)n1Cc1ccco1, the inhibition was 78.6% (active). With CC(C)OC(=O)c1ccc(NCc2cc(O)ccc2O)cc1Cl the inhibition was 19.4%. Molecule OC[C@@H]1CN(Cc2ccc(-c3ccccc3)cc2)C[C@H](n2cnc3c(NCc4ccc(F)cc4)ncnc32)O1 has an inhibition of 20.8%. For O=C(O)CCC(=O)Nc1cccc(-c2csc(-c3ccccc3)n2)c1, the inhibition was 47.1% (active). Work on COc1ccc(C(=O)NC(=C(Cl)Cl)S(=O)(=O)c2ccc(C)cc2)cc1 yielded an inhibition of 3.97%. For Cc1ccc(C)c(S(=O)(=O)N2CCN(C(=O)C3CCN(c4ncnc5sc(C)c(C)c45)CC3)CC2)c1, the inhibition was 15.6%. Cc1nc2cc(-c3ccccc3)sc2c(=O)n1N gave an inhibition of 22.3%. O=C(O)c1ccc(Oc2ccc(S(=O)(=O)c3ccc(C(=O)O)c(C(=O)O)c3)cc2)cc1 was tested, and the inhibition was -6.88%. With Cc1ccccc1CS(=O)(=O)c1ccc(C(=O)N2CCOCC2)cc1[N+](=O)[O-] the inhibition was 14.6%. CCC(NC(=O)CCc1c(C)c2cc3c4c(oc3cc2oc1=O)CCCC4)C(=O)O (stereo not given) was tested, and the inhibition was 38.3% (active). For O=C(CCc1nnc(-c2ccc(-c3ccccc3)cc2)o1)NCCc1ccccn1, the inhibition was 14.7%. O=C(NCCS(=O)(=O)N1CCN(c2ccc(F)cc2)CC1)c1ccc(Br)o1 was tested, and the inhibition was -22.6%. O=C(/C=C/c1cn(-c2ccccc2)nc1-c1cccnc1)c1ccco1 was tested, and the inhibition was 29.5%. Cn1c(=N)n(CC(=O)c2ccc(F)cc2)c2ccccc21 was tested, and the inhibition was -28.2%. With Cc1ccc([N+](=O)[O-])cc1N(CC(=O)Nc1ccc(S(=O)(=O)Nc2cccc(C(F)(F)F)c2)cc1)S(C)(=O)=O the inhibition was -13.7%. Molecule COc1cccc(NC(=O)c2cc(Cl)nnc2Cl)c1 has an inhibition of 23.6%. O=C(CSCc1ccc(C(=O)O)cc1)Nc1ccccc1 gave an inhibition of -18.8%. With COc1cccc(CNc2nc(NCC3CC3)nc3ccsc23)c1OC the inhibition was -3.78%. With COc1ccc(N2CCN(C(=O)CCCCCn3c(=S)[nH]c4ccc(N5CCOCC5)cc4c3=O)CC2)cc1 the inhibition was -3.27%. For COc1cc(/C=C2\COC/C(=C\c3cc(OC)c(OC)c(OC)c3)C2=O)cc(OC)c1OC, the inhibition was 96.8% (active). In the case of Cc1cc(=O)n2c3c(c4c(cc13)c(CN(C)C)cc(=O)n4C)OC2, the inhibition is reported as 2.33%. Molecule Cc1nn(Cc2ccc(C(=O)NC(C)(C)C)o2)c(C)c1Br has an inhibition of 5.83%. COc1ccc([N+](=O)[O-])c(S(=O)(=O)c2ccc(Cl)cc2)n1 gave an inhibition of 8.89%. COc1cc(OC)cc(-c2cc3nc(C)c(CCC(=O)NCc4ccccc4)c(C)n3n2)c1 was tested, and the inhibition was 66.8% (active). FC(F)(F)c1cnc(NNC(=S)Nc2ccccc2)c(Cl)c1 showed an inhibition of 10.3%. COc1ccc([C@H]2CC(=O)C=C(c3ccc(Oc4ccccc4)cc3)C2)cc1OC was tested, and the inhibition was 10.7%. For Cc1cc(Cl)n2c(nc3ccccc32)c1C#N, the inhibition was 4.56%. Cc1cc(C(=O)C(C)OC(=O)c2ccc(NC(=O)CC#N)cc2)c(C)n1-c1ccccc1 (stereo not given) showed an inhibition of -36%. Work on Cc1cc(=O)c2ccccc2n1Cc1ccccc1 yielded an inhibition of -10.6%. In the case of CC(=O)CCc1ccc(OCCCCN2CCC(Cc3ccccc3)CC2)cc1, the inhibition is reported as 13.2%. With COc1ccc(OCCCCn2c(CO)nc3ccccc32)cc1 the inhibition was -6.88%. c1ccc(-n2cnc3ccccc32)cc1 gave an inhibition of -25.6%.

What follows are molecules tested against Nuclear receptor coactivator 2 (Homo sapiens) (UniProt Q15596) (assay: SRC2 coactivator transcriptional activity inhibitors, confirmation, cell-based, luminescence, HEK293, triplicate (AID 652008;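 note: 0% = DMSO-treated cells and 100% = Gossypol at 36 µM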)). Conditions: HEK293 GAL4-SRC2 luciferase reporter, at 8.9 µM, hits give high values.
Chain of Nuclear receptor coactivator 2 (Homo sapiens) (Q15596 whole entry, looked up, the tested form may be a part): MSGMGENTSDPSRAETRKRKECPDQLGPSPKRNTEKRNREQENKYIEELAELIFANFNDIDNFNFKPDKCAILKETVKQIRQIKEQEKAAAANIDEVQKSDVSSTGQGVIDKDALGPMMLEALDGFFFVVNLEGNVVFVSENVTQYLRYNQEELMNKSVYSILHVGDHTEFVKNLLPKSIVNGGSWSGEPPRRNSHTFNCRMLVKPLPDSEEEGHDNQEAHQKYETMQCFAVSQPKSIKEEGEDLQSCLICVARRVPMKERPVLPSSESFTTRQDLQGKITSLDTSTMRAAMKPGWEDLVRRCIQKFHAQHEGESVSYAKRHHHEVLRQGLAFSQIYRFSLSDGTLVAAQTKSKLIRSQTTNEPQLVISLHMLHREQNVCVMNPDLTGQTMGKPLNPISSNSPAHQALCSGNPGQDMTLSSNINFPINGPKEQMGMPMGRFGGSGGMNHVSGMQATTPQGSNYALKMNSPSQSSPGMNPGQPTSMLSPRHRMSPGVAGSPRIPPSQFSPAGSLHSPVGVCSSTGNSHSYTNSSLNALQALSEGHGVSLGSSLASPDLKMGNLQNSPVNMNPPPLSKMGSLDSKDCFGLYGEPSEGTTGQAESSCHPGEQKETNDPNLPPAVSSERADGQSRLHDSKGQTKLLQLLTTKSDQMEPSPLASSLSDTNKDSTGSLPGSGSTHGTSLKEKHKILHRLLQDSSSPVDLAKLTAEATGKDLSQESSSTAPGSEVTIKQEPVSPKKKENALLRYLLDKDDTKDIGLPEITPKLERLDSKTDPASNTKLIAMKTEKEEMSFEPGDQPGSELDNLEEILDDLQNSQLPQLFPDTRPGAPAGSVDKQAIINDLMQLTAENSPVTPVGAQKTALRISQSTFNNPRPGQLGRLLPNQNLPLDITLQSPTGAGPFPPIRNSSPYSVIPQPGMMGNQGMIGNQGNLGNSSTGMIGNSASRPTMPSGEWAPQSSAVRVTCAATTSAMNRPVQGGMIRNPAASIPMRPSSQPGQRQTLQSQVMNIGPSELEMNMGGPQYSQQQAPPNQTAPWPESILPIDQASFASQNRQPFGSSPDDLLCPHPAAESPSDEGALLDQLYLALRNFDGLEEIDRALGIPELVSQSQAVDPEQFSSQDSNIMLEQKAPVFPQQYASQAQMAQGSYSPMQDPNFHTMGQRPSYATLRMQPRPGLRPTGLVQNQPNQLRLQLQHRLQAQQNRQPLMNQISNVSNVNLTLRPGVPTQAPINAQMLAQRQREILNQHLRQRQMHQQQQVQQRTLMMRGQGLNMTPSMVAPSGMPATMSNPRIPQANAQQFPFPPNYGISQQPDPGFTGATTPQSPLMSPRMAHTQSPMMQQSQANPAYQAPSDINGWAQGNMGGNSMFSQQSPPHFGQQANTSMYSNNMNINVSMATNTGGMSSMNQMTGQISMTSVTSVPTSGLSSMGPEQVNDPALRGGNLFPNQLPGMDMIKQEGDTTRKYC
In the case of CC(=O)Nc1ccc(NC(=O)c2ccc(-c3ccnn3C)c3ccoc23)cc1, the inhibition is reported as 26.4%. Molecule CC(C)CC(NC(=O)c1ccco1)C(=O)Nc1ccc2c(c1)OCCO2 (stereo not given) has an inhibition of 7.27%. With NNC(=O)COc1ccc(C(F)(F)F)cc1 the inhibition was 4.91%. For CSc1nnc(NC(=O)c2nc(S(=O)(=O)Cc3ccc(C)cc3)ncc2Cl)s1, the inhibition was 55.7% (active). For Cn1c(=O)c(=O)n(C)c2cc(S(=O)(=O)Nc3ccc4c(c3)OCCO4)ccc21, the inhibition was 47.5% (active). Molecule O=C(Cc1ccc(-c2ccccc2)cc1)NNC(=S)NCc1ccco1 has an inhibition of -9.18%. COc1ccc(NC(=O)CSCC(=O)Nc2ccccc2C(=O)N2CCCCC2)cc1 showed an inhibition of -20.5%. O=C1c2ccccc2S(=O)(=O)N1Cc1nc2ccccc2s1 was tested, and the inhibition was 31.4%. Cc1cc(C2=NNC(=NC3CC3)SC2)c(C)n1Cc1ccco1 was tested, and the inhibition was 93.6% (active). CC(C)OC(=O)c1ccc(NCc2cc(O)ccc2O)cc1Cl was tested, and the inhibition was 89.1% (active). Work on OC[C@@H]1CN(Cc2ccc(-c3ccccc3)cc2)C[C@H](n2cnc3c(NCc4ccc(F)cc4)ncnc32)O1 yielded an inhibition of 22.9%. O=C(O)CCC(=O)Nc1cccc(-c2csc(-c3ccccc3)n2)c1 gave an inhibition of 34.6%. COc1ccc(C(=O)NC(=C(Cl)Cl)S(=O)(=O)c2ccc(C)cc2)cc1 showed an inhibition of 36.6%. In the case of Cc1ccc(C)c(S(=O)(=O)N2CCN(C(=O)C3CCN(c4ncnc5sc(C)c(C)c45)CC3)CC2)c1, the inhibition is reported as 38.6%. In the case of Cc1nc2cc(-c3ccccc3)sc2c(=O)n1N, the inhibition is reported as 45%. With O=C(O)c1ccc(Oc2ccc(S(=O)(=O)c3ccc(C(=O)O)c(C(=O)O)c3)cc2)cc1 the inhibition was -6.84%. Molecule Cc1ccccc1CS(=O)(=O)c1ccc(C(=O)N2CCOCC2)cc1[N+](=O)[O-] has an inhibition of 24.6%. With CCC(NC(=O)CCc1c(C)c2cc3c4c(oc3cc2oc1=O)CCCC4)C(=O)O (stereo not given) the inhibition was 70.3% (active). In the case of O=C(CCc1nnc(-c2ccc(-c3ccccc3)cc2)o1)NCCc1ccccn1, the inhibition is reported as 54% (active). Molecule O=C(NCCS(=O)(=O)N1CCN(c2ccc(F)cc2)CC1)c1ccc(Br)o1 has an inhibition of -4.89%. Molecule O=C(/C=C/c1cn(-c2ccccc2)nc1-c1cccnc1)c1ccco1 has an inhibition of 39.6%. For Cn1c(=N)n(CC(=O)c2ccc(F)cc2)c2ccccc21, the inhibition was -22.8%. Work on Cc1ccc([N+](=O)[O-])cc1N(CC(=O)Nc1ccc(S(=O)(=O)Nc2cccc(C(F)(F)F)c2)cc1)S(C)(=O)=O yielded an inhibition of -3.19%. Work on COc1cccc(NC(=O)c2cc(Cl)nnc2Cl)c1 yielded an inhibition of 44%. With O=C(CSCc1ccc(C(=O)O)cc1)Nc1ccccc1 the inhibition was -31.5%. In the case of COc1cccc(CNc2nc(NCC3CC3)nc3ccsc23)c1OC, the inhibition is reported as 18.8%. Work on COc1ccc(N2CCN(C(=O)CCCCCn3c(=S)[nH]c4ccc(N5CCOCC5)cc4c3=O)CC2)cc1 yielded an inhibition of -4.46%. For COc1cc(/C=C2\COC/C(=C\c3cc(OC)c(OC)c(OC)c3)C2=O)cc(OC)c1OC, the inhibition was 97.7% (active). Molecule Cc1cc(=O)n2c3c(c4c(cc13)c(CN(C)C)cc(=O)n4C)OC2 has an inhibition of -129%. Work on Cc1nn(Cc2ccc(C(=O)NC(C)(C)C)o2)c(C)c1Br yielded an inhibition of 17.8%. COc1ccc([N+](=O)[O-])c(S(=O)(=O)c2ccc(Cl)cc2)n1 was tested, and the inhibition was 52.3% (active). In the case of COc1cc(OC)cc(-c2cc3nc(C)c(CCC(=O)NCc4ccccc4)c(C)n3n2)c1, the inhibition is reported as 72.1% (active). With FC(F)(F)c1cnc(NNC(=S)Nc2ccccc2)c(Cl)c1 the inhibition was 14%. In the case of COc1ccc([C@H]2CC(=O)C=C(c3ccc(Oc4ccccc4)cc3)C2)cc1OC, the inhibition is reported as 15.4%. Molecule Cc1cc(Cl)n2c(nc3ccccc32)c1C#N has an inhibition of 28.4%. Cc1cc(C(=O)C(C)OC(=O)c2ccc(NC(=O)CC#N)cc2)c(C)n1-c1ccccc1 (stereo not given) was tested, and the inhibition was 26.3%. Molecule Cc1cc(=O)c2ccccc2n1Cc1ccccc1 has an inhibition of 18.6%. Work on CC(=O)CCc1ccc(OCCCCN2CCC(Cc3ccccc3)CC2)cc1 yielded an inhibition of 0.94%. COc1ccc(OCCCCn2c(CO)nc3ccccc32)cc1 was tested, and the inhibition was -14.2%. In the case of c1ccc(-n2cnc3ccccc32)cc1, the inhibition is reported as 5.17%.

Reference: PubChem BioAssay
